Data from PubChem BioAssay AID602292 (National Center for Advancing Translational Sciences (NCATS), 2012).
The whole screen tested about 1,300 compounds, of which about 380 (29%) were called active. Not shown: some 37% with an inconclusive outcome. Some of the results follow. Values without a mark were called inactive. Calls follow the shape of the dose curve; as a rule, active = well fitted inhibition curve with a large enough effect; inconclusive = small, poorly fitted or top-dose-only effect; inactive = flat fitted curve, though single readings scatter.

biological target: Thyrotropin receptor (Homo sapiens) (UniProt P16473); assay: qHTS for antagonists of the Thyroid Stimulation Hormone Receptor: Hit Validation in Primary Screen; conditions: TSHR-expressing cells, cAMP antagonist mode; series mostly up to 58 µM; activity change, negative = inhibition: at the top concentration; also: nearly all actives have a fitted effect of over 80% in size;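 as to activity change, negative = inhibition: cells stimulated with TSH at EC80 of 4 nM during compound exposure; cAMP by competitive HTRF where cellular cAMP lowers the 665 nm FRET signal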
Procedure, shortened: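 Competitive HTRF detected cAMP in lysates of TSHR cells, read 30 minutes after antibody and d2 addition at room temperature. Before lysis, cells had 2 hours at 37 deg C with compound plus EC80 TSH, 4nM final.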
% is scaled to controls: 0 for no effect and ±100 for the full control effect; potency is read from the fitted curve at half-maximal effect.

Sequence of Thyrotropin receptor (Homo sapiens) (P16473 whole entry, looked up): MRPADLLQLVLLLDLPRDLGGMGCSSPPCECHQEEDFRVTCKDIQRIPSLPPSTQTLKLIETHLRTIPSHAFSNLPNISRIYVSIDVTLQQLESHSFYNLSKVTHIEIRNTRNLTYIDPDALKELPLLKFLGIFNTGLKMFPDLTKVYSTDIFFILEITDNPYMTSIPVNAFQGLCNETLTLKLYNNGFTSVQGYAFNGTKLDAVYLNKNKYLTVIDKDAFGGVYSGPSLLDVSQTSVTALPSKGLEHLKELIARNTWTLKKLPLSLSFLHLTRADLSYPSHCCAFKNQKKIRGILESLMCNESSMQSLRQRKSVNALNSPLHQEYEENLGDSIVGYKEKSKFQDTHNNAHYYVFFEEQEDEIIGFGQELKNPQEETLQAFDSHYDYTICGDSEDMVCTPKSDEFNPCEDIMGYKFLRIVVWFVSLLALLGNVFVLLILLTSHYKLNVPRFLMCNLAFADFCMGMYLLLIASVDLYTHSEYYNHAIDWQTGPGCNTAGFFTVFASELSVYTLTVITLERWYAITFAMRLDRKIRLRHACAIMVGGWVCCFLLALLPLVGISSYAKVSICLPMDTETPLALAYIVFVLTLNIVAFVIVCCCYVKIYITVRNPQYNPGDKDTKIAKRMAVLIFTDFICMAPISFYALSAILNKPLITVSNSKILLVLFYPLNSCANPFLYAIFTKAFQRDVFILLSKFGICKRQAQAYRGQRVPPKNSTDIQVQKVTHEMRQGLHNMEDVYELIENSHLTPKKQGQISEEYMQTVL

Compound | activity change, negative = inhibition | Potency
CN(C)/C=C(/C(=O)c1ccc(Cl)cc1)S(=O)(=O)c1ccc(Cl)cc1 | -4.03% | 
COc1cc(C(=O)N/N=C/c2cn(Cc3ccccc3)c3ccccc23)ccc1O | -12% | 
CCN(CC)S(=O)(=O)c1cccc(NC(=O)CCSc2ccc(Cl)cc2)c1 |  | 30.1 µM (active)
COc1ccc(-n2nnnc2SCC(=O)NC2CCCC2)cc1OC | 0.403% | 
COc1ccc(NS(=O)(=O)c2cc(-c3cnc(C4CC4)o3)ccc2C)cc1 |  | 26.9 µM (active)
O=C(Nc1ccc(Cl)cc1)c1cc2c(cc1O)[nH]c1ccccc12 |  | 3.01 µM (active)
COC(=O)c1sc(NC(=O)C(C)C)c(C(=O)OC)c1C | -4.29% | 
O=S(=O)(Nc1cccnc1)c1ccc(Br)c2ccccc12 |  | 26.9 µM (active)
CCCNc1c(NS(=O)(=O)c2ccc(Br)cc2)c(=O)oc2ccccc12 | -1.84% | 
O=C(c1ccco1)N1N=C(C2CCCCC2)CC1(O)C(F)(F)F (configuration not stated) | -1.58% | 
CCn1nc(C)c(NC(=O)/C=C/c2ccc(OC)c(COc3ccc(Br)cc3)c2)c1C | -15.9% | 
O=C(NC(Nc1nc2ccc([N+](=O)[O-])cc2s1)(C(F)(F)F)C(F)(F)F)c1ccccc1 |  | 0.953 µM (active)
O=C(COc1ccc(Cl)cc1)NCc1nnc(SCC(=O)NC2CCCCC2)o1 | -2.3% | 
CN(C)c1ccc(NC(=O)Oc2ccccc2)cc1 | -7.4% | 
CCC(C)Sc1ccc(-c2nc3ccc(C)cn3c2NCc2ccccc2)cc1OC (configuration not stated) |  | 21.3 µM (active)
CN(c1ccccc1)S(=O)(=O)c1ccc(NC(=O)c2nc(S(C)(=O)=O)ncc2Cl)cc1 |  | 21.3 µM (active)
O=C(CC1C(=O)NCCN1Cc1cccc(F)c1F)NCCCC1CCCC1 (configuration not stated) | -0.634% | 
O=C(Nc1ccc(C(F)(F)F)cc1)c1csc(-c2ccncc2)n1 |  | 60.1 µM (active)
O=C(Nc1nnc(S(=O)(=O)N2CCCC2)s1)c1ccccc1F | -9.65% | 
COc1ccc(-c2csc(NC(=O)c3ccccc3NS(=O)(=O)c3ccc(F)c(F)c3)n2)cc1 |  | 5.36 µM (active)
Cc1nnc(SCC(=O)Nc2nonc2C)s1 | -3.05% | 

Compound | activity change, negative = inhibition | Potency
CCN(c1ccccc1)S(=O)(=O)c1ccc(NCC2COc3ccccc3O2)nc1 (configuration not stated) | -10.9% | 
COc1ccc(CCNC2=C(Cl)C(=O)N(CCc3ccccc3)C2=O)cc1OC |  | 26.9 µM (active)
COc1ccc(CCNC(=O)c2cccc3c2C(=O)N(C2CCCCC2)C3)cc1OC | -8.96% | 
COc1ccc(/C=C/C(=O)c2ccc(NS(=O)(=O)c3ccc(C)cc3)cc2)cc1O |  | 23.9 µM (active)
CC(C)Oc1ccc(C(=O)NCCNC(=O)c2ccco2)cc1 | -4.87% | 
Cc1c(Cl)sn(-c2ccc(Cl)cc2)c1=O |  | 26.9 µM (active)
CCOc1cc(C(=O)NC2CC(C)(C)NC(C)(C)C2)cc(OCC)c1OCC | -5.01% | 
CN(Cc1ccco1)S(=O)(=O)c1csc(C(N)=O)c1 | -3.34% | 
Cc1sc2ncnc(N3CCN(CCOc4ccc(Cl)cc4)CC3)c2c1C |  | 19 µM (active)
COc1ccc(-c2nnc(CSc3nc4ccccc4c(=O)n3CC3CCCO3)o2)cc1OC (configuration not stated) | -0.893% | 
Cc1cc(C)cc(N=C2NC(=O)CS2)c1 | -5.01% | 
CC(=O)Nc1ccc(S(=O)(=O)Nc2c(NC3CCCCC3)c3ccccc3oc2=O)cc1 | 0.576% | 
Cc1cccc(NC(=S)NCC(C)CSc2ccc(Cl)cc2)c1 (configuration not stated) |  | 30.1 µM (active)
COc1ccc(NC2CCCN(C(=O)CCc3cccc(F)c3)C2)cc1 (configuration not stated) | -4.72% | 
CS(=O)(=O)N(CC(=O)N1CCOCC1)c1cccc(F)c1 | -1.09% | 
CCN(CC)S(=O)(=O)c1cccc(C(=O)Nc2nc3cc4c(cc3s2)OCCO4)c1 |  | 21.3 µM (active)
COc1ccc(N2CCN(c3ncnc4sc(C(=O)NCC5CCCO5)c(C)c34)CC2)cc1 (configuration not stated) | -1.12% | 
C=CCN1C(=O)/C(=C/c2ccc(OC(C)=O)c(OCC)c2[N+](=O)[O-])SC1=S |  | 7.57 µM (active)
COCc1c(C(=O)Nc2cccc(S(=O)(=O)N3CCCCC3)c2)oc2ccccc12 | -16.5% | 
CCCn1nc([N+](=O)[O-])c(C(C#N)c2nc3ccccc3o2)c(Cl)c1=O (configuration not stated) |  | 6.01 µM (active)
CSc1cccc(NC(=O)CN2C(=O)COc3ccc(S(=O)(=O)N4CCOCC4)cc32)c1 | -4.44% | 

Compound | activity change, negative = inhibition | Potency
O=C(Nc1ccccc1C(=O)N1CCN(c2cccc(Cl)c2)CC1)C1=CSCCO1 | -14.7% | 
Oc1c(Cl)cc(Cl)c(Cl)c1Cc1c(O)c(Cl)cc(Cl)c1Cl |  | 2.13 µM (active)
COc1ccccc1NC(=O)NNC(=O)CCN1CCOCC1 | -2.97% | 
COCC(C)NC(=O)C1c2ccccc2Oc2ccccc21 (configuration not stated) | -5.99% | 
COc1ccc(CNCc2cc(C)c(OC)cc2C)c(OC)c1 | -2.56% | 
O=C(Nc1ccccc1Cl)/C(Cl)=C(\Cl)S(=O)c1ccccc1 (configuration not stated) |  | 26.9 µM (active)
O=C(Nn1cnnc1)C(c1ccccc1)c1ccccc1 | -7.72% | 
O=C(Nc1ccc(Cl)c(Cl)c1)c1cccc(S(=O)(=O)NCc2cccnc2)c1 |  | 13.5 µM (active)
N#C/C(=N\Nc1cccc([N+](=O)[O-])c1)C(=O)c1ccc(Br)cc1 |  | 15.1 µM (active)
Cc1nn(-c2ccccc2)c(C)c1NC(=O)COc1ccc(Br)cc1Cl |  | 23.9 µM (active)
CC(=O)OCCNc1cc(Sc2nc3ccccc3[nH]2)c2nonc2c1[N+](=O)[O-] |  | 26.9 µM (active)
COC(=O)c1cc(=O)n(-c2c(Cl)cc(C(F)(F)F)cc2Cl)[nH]1 | -7.03% | 
CC1=C(C(=O)OC(C)(C)C)C(c2ccc3ccccc3c2)NC(=O)N1C (configuration not stated) | -4.32% | 
O=C(Nc1nnc(C2CC2)s1)c1ccc(Cl)c(S(=O)(=O)N2CCc3ccccc3C2)c1 |  | 3.79 µM (active)
O=C1C=C(c2ccc3[nH]ccc3c2)C[C@@H](c2ccc(Cl)cc2)C1 | -9.05% | 
Cc1ccc(-n2[nH]c(C)c(/C=N/Nc3ccc([N+](=O)[O-])cc3[N+](=O)[O-])c2=O)cc1C |  | 2.39 µM (active)
Cc1ccc(CNC(=O)CCNC(=O)N2CCn3c2nc2ccccc23)cc1 | -3.49% | 
O=C(Nc1nc(-c2cccs2)c(-c2cccs2)s1)C1CCCC1 |  | 19 µM (active)
CCC(C)NC(=O)CN1C(=O)CSc2ccc(S(=O)(=O)N3CCCC3)cc21 (configuration not stated) | -7.63% | 
CN(C)S(=O)(=O)c1ccc(C(=O)Nc2nc(-c3cccs3)cs2)cc1 |  | 19 µM (active)
